# Laboratory results as given in PubChem BioAssay (EPA / NIEHS).
# The source made the active and inactive calls. How the source made its calls: active means hit-call score of the fitted dose curve at least 0.9, where 1 is the maximum; inactive means score below 0.9.
# Target: Heat shock factor protein 1 (Homo sapiens) (UniProt Q00613)
# Experiment: ATG_HSE_CIS: Attagene CIS-FACTORIAL HepG2 Assay for human Heat Shock Transcription Factor 1 (HSE) (AID 2282953)
# Conditions: HepG2 HSE cis-reporter, Attagene RNA transcription; actives raise or lower the signal
# Protocol: ATG_CIS is a cell-based, multiplexed-readout assay that uses HepG2, a human liver cell line, with measurements taken at 24 hours after chemical dosing in a 24-well plate.ATG_HSE_CIS is one of 52 assay component(s) measured or calculated from the ATG_CIS assay. It is designed to make measurements of mRNA induction, a form of inducible reporter, as detected with fluorescence intensity signals by Reverse transcription polymerase chain reaction (RT-PCR) and Capillary electrophoresis technology.Data from the assay component ATG_HSE_CIS was analyzed into 1 assay endpoint. This assay endpoint, ATG_HSE_CIS, was analyzed with bidirectional fitting relative to DMSO as the negative control and baseline of activity. Using a type of inducible reporter, measures of mRNA for gain or loss-of-signal activity can be used to understand the reporter gene at the transcription factor-level as they relate to the gene HSF1. Furthermore, this assay endpoint can be referred to as a primary readout, because this assay has produced multiple assay endpoints where this one serves a reporter gene function. To generalize the intended target to other relatable targets, this assay endpoint is annotated to the dna binding intended target family, where the subfamily is heat shock protein.
# Human liver HepG2 cells are transiently transfected with multiple reporter transcription units (MRTUs) in 6-well plates using FuGene 6 reagent (Roche; 3 ml FuGene/1 mg DNA). The MRTU constructs are regulated by a cis-regulating element (promoter). […] A major difference between the CIS and TRANS system is that in CIS activities of endogenous TFs are measured, whereas the TRANS assay evaluates changes in activities of exogenous, chimeric NR-Gal4 proteins. […] At the end of 24 hour incubation, total RNA was isolated using TriZol reagent (Invitrogen). The isolated RNA is then reverse-transcribed using oligo(dT) primer and Mo-MLV reverse transcriptase (Invitrogen) with DNAse I (Ambion) treatment for 30 min. The one-tenth of the produced cDNA was amplified by PCR using Taq DNA polymerase (Invitrogen) and two reporter sequence-specific primers. The PCR products were fluorescently labeled by primer extension with 6-arboxyfluorescein (6-FAM) 5'-labeled reporter sequence-specific primer (2 min at 95 C, 20 s at 68 C and 10 min at 72 C) and these products were digested with 5U of HpaI (New England Biolabs) for 2h at 37 C. The fragments were purified using Qiaquick PCR columns (Qiagen), analyzed on an ABI 3130xL genetic analyzer (Applied Biosystems) with peak positions identified by using a set of X-rhodamine (ROX)-labeled MapMarker1000 molecular weight standards (BioVentures). The raw capillary electrophoresis data was processed using Attagraph software (Attagene).
# Chain of Heat shock factor protein 1 (Homo sapiens) (Q00613 whole entry, looked up): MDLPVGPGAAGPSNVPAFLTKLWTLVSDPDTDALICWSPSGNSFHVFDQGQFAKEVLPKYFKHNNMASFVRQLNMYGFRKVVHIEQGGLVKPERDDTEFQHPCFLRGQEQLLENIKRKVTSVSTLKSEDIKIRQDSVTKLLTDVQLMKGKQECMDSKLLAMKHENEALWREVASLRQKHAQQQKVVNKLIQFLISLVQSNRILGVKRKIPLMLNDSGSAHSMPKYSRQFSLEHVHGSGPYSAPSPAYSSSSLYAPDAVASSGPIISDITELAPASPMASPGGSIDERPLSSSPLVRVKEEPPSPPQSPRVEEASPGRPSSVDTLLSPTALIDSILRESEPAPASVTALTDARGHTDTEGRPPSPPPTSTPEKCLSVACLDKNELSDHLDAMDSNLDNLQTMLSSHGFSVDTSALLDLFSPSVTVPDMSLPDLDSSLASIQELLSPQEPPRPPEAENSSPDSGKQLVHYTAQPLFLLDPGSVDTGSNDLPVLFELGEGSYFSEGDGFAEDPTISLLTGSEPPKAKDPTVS
Structure (SMILES),outcome,AC50
C[C@H]1C[C@H]2[C@@H]3CCC4=CC(=O)C=C[C@]4(C)[C@@]3(F)[C@@H](O)C[C@]2(C)[C@@]1(O)C(=O)COP(=O)(O)O,inactive,
C=CC(=O)OCCOCCOCC,inactive,
CC(C)[C@H]1CC[C@@H](C)CC1=O,inactive,
O=C(O)CN(CCN(CC(=O)O)CC(=O)O)CCN(CC(=O)O)CC(=O)O,inactive,
CCCCCC=CCC(=O)OC,inactive,
CCCCNC(=O)NS(=O)(=O)c1ccc(N)cc1,inactive,
CCCCCCCCC,inactive,
CCCC/C=C\CCCCCCCCCC=O,inactive,
CCC(C(=O)NC(N)=O)c1ccccc1 (stereo not given),inactive,
CO[Si](C)(OC)c1ccccc1,inactive,
CCCC(=O)c1cc(O)c(O)cc1O,inactive,
CCCc1c(OCCCOc2ccc(OCC(=O)O)cc2)ccc(C(C)=O)c1O,,150 µM (active)
CCCCCCCCCCCCN(CCCCCCCCCCCC)CCCCCCCCCCCC,inactive,
O=C(O)CCCCC1CCSS1 (stereo not given),inactive,
CC(C)[C@@H]1CC[C@@H](C)CC1=O,inactive,
Nc1nc2ccc([N+](=O)[O-])cc2s1,inactive,
CC(C)Oc1ccccc1O,inactive,
O=C(Nc1ccccc1)c1cc([N+](=O)[O-])ccc1Cl,,154 µM (active)
CCCCCCCCCCCCCCCCCC(=O)OCC(CC)CCCC (stereo not given),inactive,
CC1=CC(=O)NS(=O)(=O)O1,inactive,

Structure (SMILES),outcome,AC50
CC(C=O)Cc1ccc(C(C)C)cc1 (stereo not given),inactive,
CC(CN1c2ccccc2Sc2ccccc21)N(C)C (stereo not given),inactive,
CC(C)=CCCC(C)=CCCC(C)=CCO,inactive,
O=c1oc(=O)c2cc3c(=O)oc(=O)c3cc12,inactive,
COc1nc(C)nc(N)n1,inactive,
C=CC(=O)OCC(O)COc1ccccc1 (stereo not given),,134 µM (active)
CCCCCC(CO)CCC (stereo not given),inactive,
O=Cc1ccc(F)cc1,inactive,
CCC(=O)/C=C/C1C(C)=CCCC1(C)C (stereo not given),inactive,
CCc1c(C)cc(N)c(CC)c1N,inactive,
CC(C)(C)c1cc(CCC(=O)NN)cc(C(C)(C)C)c1O,inactive,
Cc1ccccc1C=O,inactive,
BrC1CCC(Br)C(Br)CCC(Br)C(Br)CCC1Br (stereo not given),inactive,
NC(=O)c1ccccc1Cl,,62.7 µM (active)
C=C(C)C(=O)O,inactive,
Cc1ccc(Nc2ccc(O)c3c2C(=O)c2ccccc2C3=O)cc1,inactive,
O=C(O)CCSCCC(=O)O,inactive,
COc1cccc(OC)c1,inactive,
C=CC(=O)OCCn1c(=O)n(CCOC(=O)C=C)c(=O)n(CCOC(=O)C=C)c1=O,,54.2 µM (active)
Cc1ccc(O)c(C(C)(C)C)c1,inactive,
